Screening results: PubChem BioAssay, National Center for Advancing Translational Sciences (NCATS)
In the library only some 9.4% were active in any assay of this set; here they are far more common.
Pf growth 96h – inhibits malaria parasite growth, 96 h; P. falciparum luciferase reporter growth, 96 h; Potency, µM (highest dose often 28.7 µM), for the others: top-dose activity change, negative = inhibition, actives largely listed as inhibitors; actives 6.9% (n = 320,000); note: % is set by controls: 0 for no effect and ±100 for the full control effect
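Two-generation exposure (96 h) targets delayed-death phenotype. Reporter parasites carrying integrated firefly luciferase, in red cells at 2% hematocrit and 0.05% parasitemia final, kept at 37 C, 5% CO2; luminescence loss indicates inhibition.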
AMA1 RON2 block – AMA1-RON2 (P. falciparum) interaction inhibition. AlphaScreen AMA1-biotinylated RON2 peptide binding. Potency, µM (top dose mostly 58.2 µM), without a hit: at the top dose activity change, negative = inhibition, most hits filed as inhibitors. actives 0.2% (n = 360,000). AID 720542;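 note: 0% = vehicle wells and -100% = peptide control; nearly all actives have a fitted effect of over 45% in size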
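AMA1 (3D7) with his tag at 25 nM final met compounds first, then biotinylated RON2 peptide at 25 nM; detection used donor plus acceptor beads, 10 µg/mL apiece, read by AlphaScreen after 30 min at room temperature.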
SARS PLpro yeast – SARS-CoV PLP inhibition in yeast; actives 0.19% (n = 330,000); Potency, µM (highest dose often 32.9 µM), for the others: top-dose activity, positive = growth rescue, most hits filed as activators; AID 485353; S. cerevisiae expressing SARS-CoV PLpro, growth rescue; calls by dose curve; note: 0% is about no effect; nearly all actives have a fitted effect of over 55% in size
Pf growth 48h – P. falciparum growth inhibition at 48 hours (one generation); P. falciparum luciferase growth in erythrocytes, 48 h; AID 504832; Potency, µM (doses to about 28.7 µM), for inactives: top-dose activity change, negative = inhibition, hits mostly inhibitors; actives 5.9% (n = 310,000); note: % is set by controls: 0 for no effect and ±100 for the full control effect
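Luminescence readout; reporter = integrated firefly luciferase in P. falciparum. RBC culture at 2% hematocrit, 0.1% parasitemia final, 37 C/5% CO2; decreased signal taken as growth inhibition.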
The depositor's hits bear a star; i = inactive; ? = inconclusive; · = no result given; [ ] = dose if it differs, or a comment. Unless noted, calls come from the whole dose curve; as a rule, active = well fitted curve in the direction sought with a large enough effect; inconclusive = small, poorly fitted or top-dose-only effect, or another doubt; inactive = no such curve, though single readings can be large; an effect the other way counts as inactive or inconclusive. Potency is the fitted concentration of half-maximal effect.

SMILES	Pf growth 96h	AMA1 RON2 block	SARS PLpro yeast	Pf growth 48h
O=S1(=O)CCO[C@H]2Cc3ccccc3[C@H]2N1Cc1ccccc1Br	16.5µM*	-1.4%	-19.1%	11.8%
Cc1ccc(CN2CCC(CNC(=O)C3CCCN(c4ncnc5c4nc4n5CCCCC4)C3)CC2)cc1 (stereo not drawn)	5.4%	4.7%	-4.6%	?
CN1C(=O)c2c(sc3c2CC(C)(C)SC3)N2CCN=C12	·	-19.8%	-0.3%	17.2%
CCc1nnc(NC(=O)C2CC(=O)N(C3CCCC3)C2)s1 (stereo not drawn)	-13.2%	-0.7%	-4.6%	2.0%
CCOc1ccccc1NC(=O)COC(=O)C(Cc1ccccc1)NC(=O)c1ccco1 (stereo not drawn)	33.2%	-2.5%	2.0%	35.7%
Cc1ccc(NC(=O)C2CCCN2C(=O)OCc2ccccc2)c(O)c1 (stereo not drawn)	5.22µM*	-2.3%	-0.1%	?
CCN(CC)S(=O)(=O)c1ccc(N2CCOCC2)c(NC(=O)c2cc(=O)[nH]c3ccccc23)c1	-21.9%	0.9%	-0.9%	-18.9%
O=C(NCc1ccccc1)C1CCCN(S(=O)(=O)c2ccc(Br)cc2)C1 (stereo not drawn)	0.294µM*	-5.1%	7.4%	-30.4%
CCC1(C)Cc2ccccc2-c2nc3n(c(=O)c21)CCCCC3 (stereo not drawn)	23.3%	-1.5%	-10.4%	-4.7%
CN(CC(=O)O)c1ccc(S(=O)(=O)N2CCOCC2)cc1[N+](=O)[O-]	94.5%	12.9%	-1.8%	2.62µM*
COc1ccc2cc(CN(C(=O)Nc3ccccc3OC)C3CCCC3)c(=O)[nH]c2c1	17.2%	2.2%	1.7%	2.33µM*
COc1cc(-c2ccc3sc(-c4ccsc4)c(C#CCO)c3c2)cc(OC)c1OC	?	-3.7%	-0.8%	11.7µM*
COC(=O)c1[nH]c2ccccc2c1NC(=O)CN1CCN(c2cccc(OC)c2)C(C)C1 (stereo not drawn)	·	-28.0%	-8.9%	9.28µM*
Cc1cc(C(=O)OCC(=O)NCc2ccco2)c(C)n1-c1ccc(F)cc1	?	-1.5%	-15.3%	8.28µM*
CCOC(=O)c1ccc(NC(=O)C2CCN(S(=O)(=O)c3ccccc3)CC2)cc1	·	12.5%	·	·
COc1ccc(S(=O)(=O)NCc2ccc3c(c2)cc(C)n3C)cc1	?	-23.9%	-3.3%	·
Cc1cc(=O)n(CC=C(Cl)Cl)c2ccccc12	-29.0%	19.3%	-3.5%	?
C[N+]1(CCN2C(=O)C3CC=C(Cl)CC3C2=O)CCOCC1 (stereo not drawn)	-2.5%	2.4%	13.6%	-5.1%
COc1ccc(NC(=O)CN(C)S(=O)(=O)c2ccc3c(c2)CC(C)N3C(C)=O)c(OC)c1 (stereo not drawn)	7.38µM*	0.6%	-0.8%	?
CC(=O)Nc1ccc(-c2csc(NNC(=O)c3ccc(C)cc3)n2)cc1	13.9%	77.2%	1.5%	5.7%
Fc1ccccc1COc1ccc(Br)cc1CNCc1cccnc1	?	16.5%	-1.4%	13.1µM*
O=C1CC(Cc2ccccc2)C(=O)N1Cc1ccco1 (stereo not drawn)	11.7µM*	8.3%	-4.1%	?
COc1ccc(NC(=O)c2cc3ccccc3cc2O)cc1	8.28µM*	31.4%	0.7%	?
COc1ccc(NC(=O)C2CCN(S(=O)(=O)c3cccc4cccnc34)CC2)cc1OC	6.57µM*	·	-5.3%	-6.6%
COc1ccc(Nc2nc(OC)nc(N3CCN(c4ccc(OC)cc4)CC3)n2)cc1	?	-2.2%	1.8%	9.28µM*
SMILES	Pf growth 96h	AMA1 RON2 block	SARS PLpro yeast	Pf growth 48h
O=C(Nc1cccc(S(=O)(=O)Nc2ccccc2F)c1)c1ccco1	·	13.3%	0.3%	·
O=C(O)c1ccccc1-c1c2cc(Br)c(=O)cc-2oc2[c]([Hg])c(O)c(Br)cc12	6.42µM*	·	·	?
Cc1ccc(C(C(=O)NC2CCCCC2)N(C(=O)Cc2c[nH]c3ccccc23)c2ccccc2C)o1 (stereo not drawn)	11.7%	3.7%	6.7%	?
CN(Cc1cc2ccccc2[nH]c1=O)S(=O)(=O)c1ccccc1	0.3%	10.6%	0.8%	-3.8%
Cc1cccc(Nc2cc(=O)[nH]c(=O)[nH]2)c1	11.7µM*	3.3%	5.5%	-6.8%
C=C(C)CSc1nnc2n(C)c(=O)c3c4c(sc3n12)CCC4	-0.2%	-3.7%	-2.4%	-0.7%
COc1cc2c3c(c1OC)C1(C=CC(=O)C=C1)CC3N(C(=O)c1ccccc1)CC2 (stereo not drawn)	?	-0.3%	-1.9%	?
CCOC(=O)Cc1csc(NC(=S)NC(=O)c2ccccc2)n1	33.6%	59.0%	-7.6%	?
CCOC(=O)c1ccccc1NS(=O)(=O)c1ccccc1F	?	31.5%	?	·
N/C(=N\OC(=O)c1cccnc1)c1ccc(Cl)cc1Cl	i	12.7%	-2.4%	52.7%
Cc1cc(N)c(NC2=CC(=O)CC(C)(C)C2)cc1C	10.4µM*	88.4%	20.2%	-3.6%
COc1ccc2cc(CN(CC3CCCO3)C(=O)Nc3ccccc3OC)c(=O)[nH]c2c1 (stereo not drawn)	125.9%	-4.3%	-0.7%	?
O=C1[C@H]2[C@@H](c3ccc(F)cc3)N3C(=O)N(c4cccc(F)c4)C(=O)[C@@]3(Cc3ccccc3)[C@H]2C(=O)N1C1CCCCC1	?	-1.7%	-11.4%	?
CCCCN(C(=O)CCSc1ccc(F)cc1)c1c(N)n(Cc2ccccc2)c(=O)[nH]c1=O	11.7µM*	-2.7%	2.3%	11.7µM*
Cc1ccc(C2N=C(N)Nc3nc(=O)c4ccccc4n32)cc1 (stereo not drawn)	9.28µM*	6.6%	0.1%	?
Clc1ccccc1CN(Cc1ccccc1)C(c1cccs1)c1nnnn1C1CCCC1 (stereo not drawn)	?	-6.0%	·	?
CCCCNC(=O)c1cccc(S(=O)(=O)N2CC3(C)CC2CC(C)(C)C3)c1 (stereo not drawn)	11.7µM*	5.2%	-5.2%	?
O=C(NN1CCOCC1)c1cc(-c2cccc(Cl)c2)nc2ccccc12	24.7%	4.1%	-1.2%	0.9%
Cc1ccc(C(=O)c2cc([N+](=O)[O-])ccc2N2CCOCC2)c(C)c1	10.4µM*	-18.4%	-10.1%	?
CC(NC(=O)CSc1nc2c(c(C(F)(F)F)n1)CCc1ccccc1-2)c1ccccc1 (stereo not drawn)	-3.6%	-13.0%	3.1%	7.38µM*
Cc1ccc(C(=O)N2CCN(c3ccc(N4CCOCC4)nn3)CC2)cc1C	5.22µM*	-3.0%	3.0%	-15.0%
CC1CCCN(C(=O)C2c3ccccc3C(=O)N3CCc4ccccc4C23)C1 (stereo not drawn)	?	31.9%	-1.7%	?
O=C1c2ccccc2C(=O)N1Cc1nc2ccccc2c(=O)n1CCCn1ccnc1	-55.3%	14.5%	-6.4%	·
Cn1c[n+](C)cc1-c1ccc(/C(N)=N/O)cc1	4.65µM*	4.4%	-27.2%	?
C=CCOc1ccc(/C(O)=C2\C(=O)C(=O)N(CCN(C)C)C2c2cccs2)cc1 (stereo not drawn)	26.5%	4.6%	-7.3%	19.2%
